About 83,000 compounds went through this panel and 20% of them were active in at least one assay; those are over-represented in the sample as a whole.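 Step 1: grow cells in 96-well plates. Step 2: add test compound at a single concentration. Step 3: incubate 48 h. Step 4: record percent growth.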 Active and inactive are the calls of the source. How the source made its calls: active means growth percent below 10; inactive means the rest.
Assays:
Assay in all cases: NCI-60 one-dose screen, 48 h (100 = growth as untreated, 0 = no growth, -100 = all killed)
Conditions in all cases: 10 µM unless noted
SK-MEL-2 melanoma = tested on: SK-MEL-2 melanoma
EKVX NSCLC = tested on: EKVX NSCLC
SN12C renal = tested on: SN12C renal
UO-31 renal = tested on: UO-31 renal
TK-10 renal = tested on: TK-10 renal
ACHN renal = tested on: ACHN renal
CAKI-1 renal = tested on: CAKI-1 renal
A498 renal = tested on: A498 renal
CCRF-CEM leukemia = tested on: CCRF-CEM leukemia
MOLT-4 leukemia = tested on: MOLT-4 leukemia
SR leukemia = tested on: SR leukemia
RPMI-8226 leukemia = tested on: RPMI-8226 leukemia
OVCAR-8 ovarian = tested on: OVCAR-8 ovarian
OVCAR-5 ovarian = tested on: OVCAR-5 ovarian
OVCAR-4 ovarian = tested on: OVCAR-4 ovarian
SK-OV-3 ovarian = tested on: SK-OV-3 ovarian
IGROV1 ovarian = tested on: IGROV1 ovarian
HS 578T breast = tested on: HS 578T breast
NCI/ADR-RES ovarian = tested on: NCI/ADR-RES ovarian

Measured: growth

O=C1[C@@H]2Cc3c([nH]c4ccccc34)[C@H](c3ccc(Cl)cc3)N2C(=O)CN1C1CCN(Cc2ccccc2)CC1
inactive: SK-MEL-2 melanoma 82.3% | EKVX NSCLC 47.1% | SN12C renal 46.4% | UO-31 renal 26.3% | TK-10 renal 81% | ACHN renal 49.4% | CAKI-1 renal 27.3% | A498 renal 57.5% | CCRF-CEM leukemia 36.7% | MOLT-4 leukemia 27% | RPMI-8226 leukemia 21.8% | OVCAR-8 ovarian 64.4% | OVCAR-5 ovarian 85.5% | OVCAR-4 ovarian 54.4% | SK-OV-3 ovarian 89.6% | IGROV1 ovarian 43.3% | HS 578T breast 65.5% | NCI/ADR-RES ovarian 52.6%
active: SR leukemia 4.81%

O=C(/C=C/c1ccc(Cl)c(Cl)c1)Nc1ncc(Cc2ccc(Cl)c(Cl)c2)s1
inactive: SK-MEL-2 melanoma 79.2% | EKVX NSCLC 69.8% | SN12C renal 83.7% | UO-31 renal 63.5% | TK-10 renal 95.8% | ACHN renal 42.6% | CAKI-1 renal 53.9% | A498 renal 99.8% | CCRF-CEM leukemia 71.3% | MOLT-4 leukemia 54.8% | SR leukemia 38% | RPMI-8226 leukemia 81.2% | OVCAR-8 ovarian 44% | OVCAR-5 ovarian 59.6% | OVCAR-4 ovarian 34% | SK-OV-3 ovarian 77.1% | IGROV1 ovarian 60.6% | HS 578T breast 76.4% | NCI/ADR-RES ovarian 52.8%

CN1CCN(c2ccc(Nc3nc(NCCCNS(=O)(=O)c4ccc(F)cc4)c4sccc4n3)cc2)CC1
inactive: SK-MEL-2 melanoma 107% | EKVX NSCLC 93.5% | SN12C renal 82% | UO-31 renal 64.7% | TK-10 renal 140% | ACHN renal 70.4% | CAKI-1 renal 67.6% | A498 renal 128% | CCRF-CEM leukemia 31.1% | MOLT-4 leukemia 21.6% | RPMI-8226 leukemia 12.5% | OVCAR-8 ovarian 77.3% | OVCAR-5 ovarian 86.7% | OVCAR-4 ovarian 60% | SK-OV-3 ovarian 115% | IGROV1 ovarian 81.6% | HS 578T breast 55.6% | NCI/ADR-RES ovarian 87.8%
active: SR leukemia 7.3%

NC(N)=NS(=O)(=O)c1ccc(N=Nc2c(N)nn(-c3ccc([N+](=O)[O-])cc3[N+](=O)[O-])c2N)cc1
inactive: SK-MEL-2 melanoma 106% | EKVX NSCLC 99% | SN12C renal 101% | UO-31 renal 82.5% | TK-10 renal 120% | ACHN renal 101% | CAKI-1 renal 90.5% | A498 renal 94.5% | CCRF-CEM leukemia 97.7% | MOLT-4 leukemia 99.4% | SR leukemia 107% | RPMI-8226 leukemia 99.1% | OVCAR-8 ovarian 100% | OVCAR-5 ovarian 106% | OVCAR-4 ovarian 104% | SK-OV-3 ovarian 91.4% | IGROV1 ovarian 103% | HS 578T breast 97.9% | NCI/ADR-RES ovarian 99.3%

CNC(=O)c1cc(-n2ccc3cc(NC(=O)Nc4ccc(N5CCN(C)CC5)c(C(F)(F)F)c4)ccc32)ccn1
active: CCRF-CEM leukemia 7.32% | MOLT-4 leukemia -12.8% | SR leukemia -32.6% | RPMI-8226 leukemia -11.2%
inactive: SK-MEL-2 melanoma 87.2% | EKVX NSCLC 84.5% | SN12C renal 94.6% | UO-31 renal 42% | TK-10 renal 121% | ACHN renal 77.4% | CAKI-1 renal 85.8% | A498 renal 87.9% | OVCAR-8 ovarian 97.7% | OVCAR-5 ovarian 90% | OVCAR-4 ovarian 84.5% | SK-OV-3 ovarian 105% | IGROV1 ovarian 91.9% | HS 578T breast 67% | NCI/ADR-RES ovarian 98%

O=c1c2cc(-c3ccc(F)cc3F)ccc2n(O)c(=O)n1-c1cccc(C(F)(F)F)c1
inactive: CCRF-CEM leukemia 15.2% | OVCAR-8 ovarian 12% | OVCAR-5 ovarian 42.3% | OVCAR-4 ovarian 31.7% | IGROV1 ovarian 21.2%
active: SK-MEL-2 melanoma -34.3% | EKVX NSCLC 4.46% | SN12C renal 0.105% | UO-31 renal 8% | TK-10 renal 1.66% | ACHN renal 0.899% | CAKI-1 renal -16.4% | A498 renal -22.4% | MOLT-4 leukemia 0.581% | SR leukemia -0.936% | RPMI-8226 leukemia -19.1% | SK-OV-3 ovarian -14.5% | HS 578T breast -0.801% | NCI/ADR-RES ovarian 3.16%

N#Cc1c(-c2cccs2)c(C#N)c(=O)n(Cc2nc3ccccc3[nH]2)c1N
inactive: SK-MEL-2 melanoma 92.6% | EKVX NSCLC 90.9% | SN12C renal 91.8% | UO-31 renal 60% | TK-10 renal 152% | ACHN renal 96.8% | CAKI-1 renal 80.7% | A498 renal 118% | CCRF-CEM leukemia 101% | MOLT-4 leukemia 102% | SR leukemia 92.5% | RPMI-8226 leukemia 95.9% | OVCAR-8 ovarian 95.1% | OVCAR-5 ovarian 116% | OVCAR-4 ovarian 99.6% | SK-OV-3 ovarian 95.4% | IGROV1 ovarian 61.7% | HS 578T breast 102% | NCI/ADR-RES ovarian 99.5%

O=C(N/N=C\c1ccc(F)cc1)c1ccc2nc(-c3ccc(Br)cc3)[nH]c2c1
inactive: SK-MEL-2 melanoma 83.2% | EKVX NSCLC 53.1% | SN12C renal 29.4% | UO-31 renal 55.4% | TK-10 renal 42.4% | ACHN renal 12% | CAKI-1 renal 43% | A498 renal 80.8% | CCRF-CEM leukemia 53.6% | MOLT-4 leukemia 31.7% | SR leukemia 41.3% | RPMI-8226 leukemia 63.5% | OVCAR-8 ovarian 27.4% | OVCAR-5 ovarian 63.3% | OVCAR-4 ovarian 12.5% | SK-OV-3 ovarian 90.9% | HS 578T breast 36.1% | NCI/ADR-RES ovarian 68.2%
active: IGROV1 ovarian 3.87%
